# IL1B secr inh: inhibitors of inflammasome signaling (IL-1 beta secretion); AID 743279; THP-1 LPS/ATP IL-1B secretion, AlphaLISA, 16 h; stronger effect = lower value; 360,000 compounds, 4.7% hits; activity change, % at 57.5 µM; in the data active = activity change below about -50%; inconclusive = mostly about -30% to -49%
#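 Secreted IL-1B measured by AlphaLISA bead assay after 16 h compound exposure of THP-1 cells; compounds (final up to 57.5 uM) added 1 h before LPS (250 ng/mL) and ATP (1.25 mM) stimulation; lower signal means less secretion.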
# DT40 TDP1 CPT: growth inhibition of DT40 Tdp1-/-;hTDP1 cells with camptothecin (screen for TDP1 inhibitors); Potency, µM (titrated, usually from 46.2 µM), hits mostly inhibitors; 420,000 compounds, 12% hits; AID 686979; chicken DT40 Tdp1-/-;hTDP1 cells + 20 nM CPT, ATP luminescence, 48 h; also: nearly all actives have a fitted effect of over 55% in size
#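 Chicken DT40 Tdp1-/- cells stably complemented with human TDP1 were seeded at 400 cells/well in medium containing 20 nM camptothecin, exposed to pin-transferred compounds, and grown at 37 °C for at least 48 hr. Viability was read as ATP luminescence.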
# Giardia killer: Giardia lamblia killing. Giardia lamblia trophozoite viability. activity change, % at 7.66 µM, hits read low. 340,000 compounds, 0.15% hits; in the data active = activity change below about -80%; inconclusive = between about -30% and that limit;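 also: parasites exposed to compound for two days anaerobically before the ATP read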
#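 Viability, read as ATP luminescence: trophozoites at 100 cells/well, compound added, 48 hrs anaerobic at 37 deg C, then 15-30 min room-temperature development before reading.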
# ELG1 repair inh: inhibitors of ELG1-dependent DNA repair in HEK293T cells. 330,000 compounds, 2.3% hits. Potency, µM (highest dose often 46.1 µM), hits mostly inhibitors. AID 504467. HEK293T ELG1-luciferase reporter, luminescence, 16 h; DNA damage induced by 5-fluorouridine; also: nearly all actives have a fitted effect of over 55% in size
#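 Cells (2,000 per well) received 5-fluorouridine plus test compound or DMSO and were incubated 16 hr at 37 °C, 5% CO2. Luciferase activity was read by luminescence 30 min after ONE-Glo addition; signal suppression marked inhibition of damage-induced ELG1 function.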
# TDP1 cell noCPT: qHTS for Inhibitors of human tyrosyl-DNA phosphodiesterase 1 (TDP1): qHTS in cells in absence of CPT | 420,000 compounds, 15% hits | Potency, µM (titrated, usually from 46.2 µM), usual class: inhibitors | DT40 Tdp1-/- hTDP1 cells, no CPT, ATP luminescence, 48 h; also: nearly all actives have a fitted effect of over 55% in size
#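 Luminescent ATP content (CellTiter-Glo) served as the growth readout. Knockout chicken DT40 cells expressing human TDP1 were exposed to compounds without camptothecin for a minimum 48 hr at 37 °C.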
# TDP1 block: TDP1 (human) enzyme inhibition; Potency, µM (top dose mostly 130 µM), most hits filed as inhibitors; Q9NUW8; AID 485290; recombinant TDP1, AlphaScreen DNA substrate cleavage; 350,000 compounds, 0.28% hits; also: nearly all actives have a fitted effect of over 40% in size
# Target sequence (Q9NUW8 whole entry, looked up): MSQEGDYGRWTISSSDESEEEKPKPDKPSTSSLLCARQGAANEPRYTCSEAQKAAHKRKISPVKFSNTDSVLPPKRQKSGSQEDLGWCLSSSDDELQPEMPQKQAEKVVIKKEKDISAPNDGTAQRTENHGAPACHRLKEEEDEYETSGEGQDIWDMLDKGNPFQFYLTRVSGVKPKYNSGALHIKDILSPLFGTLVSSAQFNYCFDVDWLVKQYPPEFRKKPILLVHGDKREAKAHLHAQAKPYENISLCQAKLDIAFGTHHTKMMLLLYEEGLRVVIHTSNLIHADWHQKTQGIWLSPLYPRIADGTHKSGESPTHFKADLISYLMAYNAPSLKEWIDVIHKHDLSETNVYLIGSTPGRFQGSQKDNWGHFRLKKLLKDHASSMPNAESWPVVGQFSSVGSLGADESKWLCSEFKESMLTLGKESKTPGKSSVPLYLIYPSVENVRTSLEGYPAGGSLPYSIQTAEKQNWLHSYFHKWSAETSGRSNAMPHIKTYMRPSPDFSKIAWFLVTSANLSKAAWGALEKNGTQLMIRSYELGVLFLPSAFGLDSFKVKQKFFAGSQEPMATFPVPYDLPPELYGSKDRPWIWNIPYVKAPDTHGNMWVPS
#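 E. coli-derived human Tdp1, 1 nM final. Cpd preinc 15 min RT; substrate 15 nM final, 5 min RT; AS bead mix 10 ug/ml final, 10 min RT. Signal loss = tyrosine-FITC cleavage. No-enzyme wells = max signal.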
# A number is an active result; i = inactive; ? = inconclusive; nt = no result given; [ ] = another dose, or the depositor's remark. Compounds with a hit are over-represented: about 19% of the library has one in this group of screens. Unless noted, calls follow the shape of the dose curve; as a rule, active = well fitted curve in the direction sought with a large enough effect; inconclusive = small, poorly fitted or top-dose-only effect, or another doubt; inactive = no such curve, though single readings can be large; an effect the other way counts as inactive or inconclusive.
SMILES,IL1B secr inh,DT40 TDP1 CPT,Giardia killer,ELG1 repair inh,TDP1 cell noCPT,TDP1 block
CC(=O)N1c2ccc(S(=O)(=O)NCCC(=O)NCCc3ccc(C)cc3)cc2CC1C (stereo not given),i,21µM,i,?,?,i
COc1ccc(Cl)cc1NC(=O)COC(=O)c1cc(C)oc1C,i,?,i,i,3.3µM,i
COC(=O)c1sc(S(=O)(=O)Nc2ccc(Br)cc2)c(C(=O)OC)c1C,i,?,i,i,i,i
COc1cccc(-c2nc(CS(=O)(=O)CC(=O)N3CCN(c4ccccc4)CC3)c(C)o2)c1,nt,?,nt,nt,23.1µM,i
Cc1ccc(C(C(=O)Nc2ccc3c(c2)OCO3)N(C)C(=O)Cc2c[nH]c3ccccc23)cc1 (stereo not given),-51.8,?,i,i,i,i
COCCNC(=O)C1(C)CCCN(C(=O)c2cccc(C(F)(F)F)c2)C1 (stereo not given),i,i,nt,nt,i,nt
Cc1nc(-c2ccc(S(=O)(=O)Nc3ccc(C)c(C)c3)s2)cs1,nt,nt,nt,nt,nt,i
COc1ccc(S(=O)(=O)NCC(c2ccco2)N2CCOCC2)cc1OC (stereo not given),nt,i,nt,nt,i,i
CCN1C(=O)[C@H]2[C@@H](c3ccc(-c4ccccc4)cc3)N[C@@](CC(C)C)(C(=O)OC)[C@H]2C1=O,i,26µM,i,i,18µM,i
CN(C)CCCN(C(=O)c1ccc2c(c1)CCCC2)c1nc2c(F)cccc2s1,-62.3,20.6µM,i,?,23.1µM,i
CC1(C)CC(=O)C2=C(C1)NC(Nc1nc3ccccc3o1)=NC2c1ccccn1 (stereo not given),i,0.731µM,i,i,0.82µM,i
CC(=O)Nc1ccc(NC(=S)Nc2ccccc2)cc1,i,i,i,i,i,i
CCOc1ccc(NC(=O)CN(C)Cc2ccc3c(c2)OCO3)cc1S(=O)(=O)N1CCCC1,?,?,i,i,?,i
Cc1ccc(CCNC(=O)C2CCCN(c3nnc(C)c4c(C)n(-c5ccccc5)nc34)C2)cc1 (stereo not given),nt,23.1µM,nt,nt,?,i
OC(c1cc(Cl)cc(Cl)c1)c1ncc(-c2ccccc2F)[nH]1 (stereo not given),i,?,nt,nt,?,nt
O=C(Nc1ccc(Cl)cc1)Nc1cccc2nsnc12,?,?,i,?,29.1µM,nt
COc1ccc(OC2C=CC(C#Cc3ccccc3)OC2CO)cc1 (stereo not given),nt,nt,nt,nt,nt,i[21 µM]
CCCCC(=O)Nc1nc(C)c(-c2csc(Nc3cc(OC)ccc3OC)n2)s1,i,6.51µM,i,18.4µM,?,i
Cc1nonc1CN(C)C(=O)CC1C(=O)NCCN1Cc1cccc(C(F)(F)F)c1 (stereo not given),i,i,i,i,i,i
O=C(NN1C(=O)c2ccccc2C1=O)c1ccccc1[N+](=O)[O-],i,i,i,i,i,i
COc1ccc(Nc2c(C)cccc2C)cc1,i,i,i,?,i,i
CC(C)CNC(=O)c1ccc(COc2ccc(Cl)cc2Cl)o1,?,15µM,i,i,21µM,i
C[C@@H]1CN([C@H](C)CO)S(=O)(=O)c2ccc(C#Cc3ccccc3)cc2O[C@@H]1CN(C)C(=O)CN(C)C,i,16.4µM,nt,nt,25.9µM,nt
CC(=O)OCC1(C)CN(c2ccccc2)N(C(C)=O)C1=O (stereo not given),i,?,i,i,21µM,i
Cc1cc(Br)ccc1NC(=O)CNC(=O)Cc1ccc(S(=O)(=O)N2CCOCC2)s1,i,?,i,i,?,i
SMILES,IL1B secr inh,DT40 TDP1 CPT,Giardia killer,ELG1 repair inh,TDP1 cell noCPT,TDP1 block
O=C(Nc1ccc(Cl)cc1)Nc1ccc(Br)cn1,i,18µM,i,?,18µM,nt
CCN(CC)Cc1c(O)ccc2c(-c3ccccc3)cc(=O)oc12,i,i,i,i,i,i
CCc1nn(C(C)C(=O)N2CCN(Cc3ccccc3)CC2)c(=O)c2cc3occc3n12 (stereo not given),i,?,i,i,?,i
O=C(C1CCCCC1)N1C[C@H](O)[C@@H](n2cc(-c3ccc(F)cc3)nn2)C[C@@H]1c1ccccc1,i,?,nt,nt,?,nt
COCCNC(=O)c1ccc2c(c1)N(Cc1cccc(Cl)c1)C(=O)c1ccccc1S2=O (stereo not given),nt,?,nt,nt,?,i
CCOc1ccc(N(Cc2ccccc2)C(=O)c2nc(SC)ncc2Cl)cc1,nt,13µM,nt,nt,6.5µM,i
COc1ccc(CCNS(=O)(=O)c2ccc3c(c2)NC(=O)CCS3)cc1OC,i,11.6µM,i,i,?,i
CCC(=O)N1CCc2cc(S(=O)(=O)CCC(=O)N3CCN(c4cccc(C)c4C)CC3)ccc21,nt,i,nt,nt,i,i
COc1cccc(CNC(=O)C(=O)N2CCC3(CC2)OCCN3S(=O)(=O)c2ccc(C)cc2)c1,i,i,i,i,i,i[0.505 µM]
CCn1c(=O)c2cc(C(=O)N(CCCOC(C)C)Cc3ccco3)sc2c2ccccc21,nt,?,nt,nt,21µM,i
Cc1onc(-c2ccccc2)c1C(=O)N1CCN(S(=O)(=O)c2ccc(Cl)cc2)CC1,i,i,i,i,i,nt
O=C(NCCCNC(=O)c1cnccn1)c1cccc(F)c1,i,i,i,i,i,nt
O=C(O)C1CCN(S(=O)(=O)c2ccc(N3CCCC3C(=O)O)c([N+](=O)[O-])c2)CC1 (stereo not given),i,i,i,i,i,i
CCn1c(=O)cc(SCC(=O)NCc2ccc(C)cc2)c2ccccc21,i,?,i,i,26µM,i
CCc1noc(-c2ccc(NCc3ccccc3)c([N+](=O)[O-])c2)n1,nt,23µM,nt,nt,18µM,i
COc1cccc(-c2nc(N3CCN(Cc4ccccc4)CC3)c3ccccc3n2)c1O,i,?,i,?,16µM,i
CN(Cc1ccccc1)c1nc(N)c([N+](=O)[O-])c(NCc2ccccc2)n1,-51.1,?,i,i,?,i
Cc1ccc(C)c(Cn2c3ccccc3c3cnn(CC(=O)NCc4ccccn4)c(=O)c32)c1,i,?,i,i,?,i
O=C(CN1CCC(NC(=O)c2ccco2)CC1)Nc1ccccc1C(F)(F)F,i,i,i,i,?,nt
CCOc1ccccc1C(=O)NCC(=O)NCC(C)(C)N1CCOCC1,i,i,i,i,i,i
COCc1c(C(=O)N2CCN(c3ccccc3)CC2)cnn1-c1nccc(-c2ccco2)n1,nt,i[9.04 µM],nt,nt,i,nt
COCCn1c(C)cc(C(=O)COC(=O)Cc2n[nH]c(=O)c3ccccc23)c1C,i,?,i,?,21µM,i
COc1ccc(S(=O)(=O)N2CCOCC2)cc1NC(=O)CSc1nnc2n1CCCCC2,i,i,i,i,i,i

# Compound activity: PubChem BioAssay, National Center for Advancing Translational Sciences (NCATS)
